HCMV antiviral: blocks human cytomegalovirus replication. 410,000 compounds, 4.5% hits. activity change, negative = inhibition, % at 57.5 µM. HFF cells, HCMV-luciferase reporter, 72 h; stronger effect = lower value; in the data active = activity change below about -60%; inconclusive = no clear call, values can overlap the other calls; inactive = above about -39%; note: % is set by controls: 0 for no effect and ±100 for the full control effect
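HFF cells seeded 16 h at 37C, treated with compounds, infected with luciferase-reporter HCMV at MOI 1 PFU/cell; luciferase read at 72 h post infection, normalized to buffer-only and Salinomycin controls.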
Pf growth 48h: inhibits P. falciparum growth in the first generation, 48 h. P. falciparum luciferase growth in erythrocytes, 48 h. AID 504832. Potency, µM (top dose mostly 28.7 µM), for inactives: at the highest dose activity change, negative = inhibition, actives largely listed as inhibitors. 310,000 compounds, 5.9% hits; note: potency is the fitted concentration of half-maximal effect; % is set by controls: 0 for no effect and ±100 for the full control effect
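Luminescence readout; reporter = integrated firefly luciferase in P. falciparum. RBC culture at 2% hematocrit, 0.1% parasitemia final, 37 C/5% CO2; decreased signal taken as growth inhibition.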
HCV inhibitor: inhibitors of hepatitis C virus infection | Huh7.5.1 HCVcc-Cre infection, luciferase reporter, 44 h | Potency, µM (doses to about 41.8 µM), without a hit: at the highest dose activity change, negative = inhibition, most hits filed as inhibitors | 340,000 compounds, 3.4% hits; note: potency is the fitted concentration of half-maximal effect; % is set by controls: 0 for no effect and ±100 for the full control effect
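Infectious HCVcc-Cre (~0.5 moi) was added to cells just after compound, with cells seeded 4 h earlier at 1,000 per well. Luciferase activity after 44 h culture reported infection; substrate was incubated 15 min at room temperature before reading.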
SARS PLP yeast: inhibitors of SARS-CoV papain-like protease in yeast; S. cerevisiae expressing SARS-CoV PLpro, growth rescue; Potency, µM (titrated, usually from 32.9 µM), without a hit: top-dose activity, positive = growth rescue, usual class: activators; 330,000 compounds, 0.19% hits; AID 485353; calls by dose curve; note: potency is the fitted concentration of half-maximal effect; 0% is about no effect; nearly all actives have a fitted effect of over 55% in size
Pf growth 96h: inhibits malaria parasite growth, 96 h. P. falciparum luciferase reporter growth, 96 h. Potency, µM (titrated, usually from 28.7 µM), inactives show top-dose activity change, negative = inhibition, hits mostly inhibitors. 320,000 compounds, 6.9% hits. AID 504834; note: potency is the fitted concentration of half-maximal effect; % is set by controls: 0 for no effect and ±100 for the full control effect
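Plates of compound plus infected erythrocytes (2% hematocrit, 0.05% parasitemia final) incubate 96 hours, 37 C, 5% CO2. Detection reagent added; reduced luminescence from the parasites' luciferase reporter flags inhibition.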
Sm TGR block: S. mansoni TGR enzyme inhibition | Q962Y6 | purified TGR, DTNB reduction, TNB absorbance 405 nm | Potency, µM (series often up to 114 µM), inactives show at the highest dose activity change, negative = inhibition, usual class: inhibitors | 360,000 compounds, 3% hits; note: potency is the fitted concentration of half-maximal effect; % is set by controls: 0 for no effect and ±100 for the full control effect; nearly all actives have a fitted effect of over 60% in size
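First, TGR (20 nM dispensed) and NADPH were mixed with compound. Second, a 15 min room-temperature incubation followed. Third, further NADPH and then DTNB were added to start the reaction. Finally, TNB absorbance was monitored kinetically.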
Starred values were filed as active, the others as inactive. The list is not random: actives were taken first. Their share in the collection is about 15%. Unless noted, calls come from the whole dose curve; as a rule, active = well fitted curve in the direction sought with a large enough effect; inconclusive = small, poorly fitted or top-dose-only effect, or another doubt; inactive = no such curve, though single readings can be large; an effect the other way counts as inactive or inconclusive.

Results for CCn1cc(C(=O)NCc2ccc3c(c2)OCO3)c(=O)c2cc(S(=O)(=O)N3CCOCC3)ccc21 ?
HCMV antiviral: 37.7; Pf growth 48h: inconclusive; HCV inhibitor: 7.2%; SARS PLP yeast: 7.3%; Pf growth 96h: inconclusive; Sm TGR block: 9.8%

Results for COc1ccc(/C=N/N(CCC(=O)NC(C)(C)C)C2=NS(=O)(=O)c3ccccc32)cc1 ?
HCMV antiviral: -39.9; Pf growth 48h: 6.57µM*; HCV inhibitor: -21.3%; SARS PLP yeast: -0.8%; Pf growth 96h: 41.9%; Sm TGR block: 2.5%

How did CC(c1ccccc1)C1CC(=O)N(Cc2ccco2)C1=O (stereo unspecified) do in these assays?
HCMV antiviral: 7.1; Pf growth 48h: inconclusive; HCV inhibitor: 16.9%; SARS PLP yeast: -1.2%; Pf growth 96h: -17.9%; Sm TGR block: 7.08µM*

How did CCn1cc(C(=O)O)c(=O)c2cc(F)c(N3CCN(C(=S)NC(=O)c4cccc(F)c4)CC3)cc21 do in these assays?
HCMV antiviral: 0.0; Pf growth 48h: 10.4µM*; HCV inhibitor: 15.3%; SARS PLP yeast: 2.3%; Pf growth 96h: inconclusive; Sm TGR block: 7.0%

Results for CC(=O)c1ccc(S(=O)(=O)N(C)CCCC(=O)NCc2ccc3c(c2)OCO3)cc1 ?
HCMV antiviral: 21.3; Pf growth 48h: inconclusive; HCV inhibitor: -1.2%; SARS PLP yeast: -0.4%; Pf growth 96h: inconclusive; Sm TGR block: inconclusive

What do the screens show for `Cc1csc2nc(COC(=O)c3ccccc3NC(=O)COc3ccccc3F)cc(=O)n12`?
HCMV antiviral: -33.1; Sm TGR block: 7.6%

What do the screens show for `Cc1cc(/C=C2\SC(=Nc3ccccc3)NC2=O)c(C)n1-c1ccc(S(N)(=O)=O)cc1`?
HCMV antiviral: -96.1*; Pf growth 48h: 4.15µM*; HCV inhibitor: 4.47µM*; SARS PLP yeast: -16.0%; Pf growth 96h: inconclusive; Sm TGR block: inconclusive

What do the screens show for `Cc1ccc2cc(C3CC(c4ccco4)=NN3S(=O)(=O)c3ccccc3)c(Cl)nc2c1` (stereo unspecified)?
HCMV antiviral: -80.2*; Pf growth 48h: 0.0%; HCV inhibitor: -3.3%; SARS PLP yeast: 26.7%; Pf growth 96h: 0.0%; Sm TGR block: -23.1%

What do the screens show for `COc1ccc(NC(=O)c2c(C)noc2C(C)C)cc1S(=O)(=O)N1CCCCC1`?
HCMV antiviral: -14.5; Pf growth 48h: inconclusive; HCV inhibitor: -5.3%; SARS PLP yeast: -0.4%; Pf growth 96h: inconclusive; Sm TGR block: -12.7%

What do the screens show for `COC(=O)C(O)(c1ccccc1)C(Nc1ccc(OC)cc1)c1ccc(Cl)cc1` (stereo unspecified)?
HCMV antiviral: -2.9

How did CN(C)c1ccc(N/C=C/C(=O)c2ccccc2)cc1 do in these assays?
HCMV antiviral: 0.4; Pf growth 48h: -37.6%; HCV inhibitor: -19.3%; SARS PLP yeast: -6.6%; Sm TGR block: -15.8%

How did C/C(=C\C(=O)c1c(O)cc(C)oc1=O)N(C)C do in these assays?
HCMV antiviral: -8.5; Pf growth 48h: 7.0%; HCV inhibitor: 19.2%; SARS PLP yeast: 0.1%; Pf growth 96h: 22.1%; Sm TGR block: -13.6%

Results for COc1ccc(NC(=O)C2Cc3c(-c4cccc(F)c4)ccnc3O2)cc1 (stereo unspecified) ?
HCMV antiviral: -81.4*

How did Cc1ccc(-c2onc(C)c2C)cc1S(=O)(=O)N1CCOc2ccccc21 do in these assays?
HCMV antiviral: active; Pf growth 48h: inconclusive; HCV inhibitor: inconclusive; SARS PLP yeast: 16.8%; Pf growth 96h: 51.6%; Sm TGR block: -9.9%

How did O=C1C(n2cccc2)c2ccccc2N1Cc1ccc(C(F)(F)F)cc1 (stereo unspecified) do in these assays?
HCMV antiviral: 23.0

How did O=C(/C(=C/c1ccc(Cl)cc1)c1nc2ccccc2[nH]1)c1ccccc1 do in these assays?
HCMV antiviral: -95.7*; Pf growth 48h: 2.94µM*; HCV inhibitor: 10µM*; SARS PLP yeast: -38.3%; Pf growth 96h: 2.33µM*; Sm TGR block: 7.0%

What do the screens show for `COC(=O)c1cc(NC(=O)c2cc(C(C)(C)C)nn2Cc2ccc(F)cc2)ccc1N1CCOCC1`?
HCMV antiviral: 29.0; Pf growth 48h: 6.57µM*; HCV inhibitor: 10µM*; SARS PLP yeast: -2.9%; Pf growth 96h: -11.0%; Sm TGR block: 4.4%

How did COc1ccccc1C(=O)NCCC(=O)Nc1ccc(S(=O)(=O)N2CCC(C)CC2)cc1 do in these assays?
HCMV antiviral: -24.2; Pf growth 48h: inconclusive; HCV inhibitor: inconclusive; SARS PLP yeast: 7.3%; Pf growth 96h: inconclusive; Sm TGR block: 1.7%

From PubChem
